The values below come from PubChem BioAssay (Tox21).

Inconclusive results are not listed. Where a call stands in place of a potency, no number is given. The source made the active and inactive calls. The call rests on the fitted dose curve; in most records, active means well fitted cell-killing curve with a large enough effect in the repeat runs; inconclusive means weak or mixed curves, or effect the other way; inactive means flat fitted curve, though single readings scatter.

A short description of this assay: cAMP Responsive Elements (CRE) small molecule antagonists, cell-based qHTS assay: qHTS cell viability counter screen (AID 2060913). Further: nearly all actives have a fitted effect of over 40% in size. The conditions noted are these: CRE-bla HEK293T viability, CellTiter-Glo luminescence, 5 h; series mostly up to 92.4 µM. The procedure, abridged:
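Viability of NKH477-stimulated (0.25 uM final) CRE-bla HEK293T cells is measured by CellTiter-Glo luminescence following 3 hrs compound exposure at 37 C.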
On to `C=CCc1ccc(OC)cc1`, for which the Potency result is “inactive”. On to `Nc1ccccc1C(=O)O`, for which the Potency entry is “inactive”. On to `Clc1cccc(SC2CCNCC2)n1`, for which the Potency entry was “inactive”.

As for `Oc1cc(Cl)ccc1Cl`, the Potency entry was “inactive”.

Consider `NNC(=S)NN`, for which the Potency result was “inactive”.

On to `CC(Oc1ccc(Cl)cc1Cl)C(=O)O` (stereo not given), for which the Potency entry was “inactive”. In the case of `C=CC(=O)OCCCCO`, the Potency entry is “inactive”. Consider `ClC1=C(Cl)C2(Cl)C3C(Cl)C=CC3C1(Cl)C2(Cl)Cl` (stereo not given), for which the Potency result was “inactive”. For the molecule `CCCCn1cc[n+](C)c1.[Cl][Fe-]([Cl])([Cl])[Cl]`, the Potency result is “inactive”.

For `Nc1ccc([N+](=O)[O-])cc1`, the Potency entry is “inactive”. The entry for `CCCCn1cc[n+](C)c1` (tested in a mixture with another compound) is “inactive”; for `O=C=Nc1ccc(Cl)cc1` it is “inactive”. On to `C=CCOC(Cn1ccnc1)c1ccc(Cl)cc1Cl` (stereo not given), for which the Potency result was “inactive”. On to `OC(c1ccc(Cl)cc1)(c1cncnc1)c1ccccc1Cl` (stereo not given), for which the Potency result is “inactive”. Regarding `Nc1ccc(Cl)cc1C(=O)c1ccccc1`, the Potency result is “inactive”. Turning to `Clc1ccc(Cl)cc1`, the Potency entry was “inactive”. `CCCOc1nn(C(=O)NS(=O)(=O)c2ccccc2C(=O)OC)c(=O)n1C`: the Potency entry is “inactive”. Regarding `COc1cc(C=O)cc2c1[C@H](COC(N)=O)[C@]1(OC(C)=O)ON2C[C@H]2[C@@H]1N2C(C)=O`, the Potency result was “inactive”. As to `N#CC(Br)(Br)C(N)=O`, the Potency entry was “inactive”. The entry for `CCC(C)C(C)(COC(N)=O)COC(N)=O` (stereo not given) is “inactive”; for `C(COCC1CO1)OCC1CO1` (stereo not given) it is “inactive”; for `Nc1ccc([N+](=O)[O-])cc1[N+](=O)[O-]` it is “inactive”.

In the case of `CC(C)=CC1C(C(=O)OCc2cccc(Oc3ccccc3)c2)C1(C)C` (stereo not given), the Potency result is “inactive”.

With `COP(=S)(Oc1cc(Cl)c(Br)cc1Cl)c1ccccc1` (stereo not given), the Potency entry was “inactive”. Regarding `Cc1ncsc1CCCl`, the Potency result is “inactive”. The entry for `CCC(C)c1ccc(O)cc1` (stereo not given) is “inactive”; for `CC(c1ccc(O)cc1)c1ccc(O)cc1` it is “inactive”. As for `c1ccc2c(c1)Oc1ccccc1O2`, the Potency entry is “inactive”. For `CC(O)CCO` (stereo not given), the Potency entry was “inactive”. `OCc1ccco1`: the Potency entry was “inactive”. With `C[C@@H]1CC2=CC(=O)CC[C@@H]2[C@H]2CC[C@@]3(C)[C@@H](CC[C@]3(C)O)[C@@H]21`, the Potency entry was “inactive”.

Take `COP(=S)(OC)Oc1ccc([N+](=O)[O-])c(C)c1`: the Potency entry is “inactive”. The entry for `CCC(=O)c1ccc(Cl)cc1` is “inactive”; for `CCCC[n+]1ccccc1C` it is “inactive”; for `C=CCc1cc(OC)c2c(c1)OCO2` it is “inactive”. Take `BrCBr`: the Potency result was “inactive”.

On to `C[C@]12CC[C@H]3[C@@H](CCC4=CC(=O)CC[C@@H]43)[C@@H]1CC[C@@H]2OC(=O)CCC1CCCCC1`, for which the Potency entry was “inactive”.

As for `O=C1Nc2ccc(Cl)cc2C(c2ccccc2)=NC1O` (stereo not given), the Potency result is “inactive”. For `COC(=O)NS(=O)(=O)c1ccc(N)cc1`, the Potency entry was “inactive”. On to `CCSCc1ccccc1OC(=O)NC`, for which the Potency entry is “inactive”.
